This is an account of results in the supplement of paper PMC6555819.

The assay relates to VDR:RXRa (NR concentration 270 nM, RXRa partner concentration 90 nM). Nature of the assay: PBM binding z-score (relative to random genomic background probes); higher = stronger binding; sequences stand for … in GC…GCGATTGACAGCGTAGAATGAAGG
The method, then:
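Protein-binding microarray (Agilent 4x180K custom design, double-stranded 60-nt probes: 5' GC cap, 34-nt variable region, 24-nt constant primer region; full probe sequence given). Purified or IVT nuclear receptor:RXRα heterodimers (3:1 NR:RXRα, mostly 270:90 nM) or homodimers were incubated for 1 h in PBS with 2% milk and no ligand, then detected with Alexa488 antibodies. Fluorescence from o1-orientation probes (~5 replicates averaged) was converted to z-scores against 500 random hg19 background probes. Variable regions are seed direct-repeat (DR0–DR5) sites, all their single-nucleotide variants and half-site ablations.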
Sequence TATACAGGGCCAAAGGCCAGAGTACGAATGTCGA gave a PBM binding z-score of 0.13. On to CCAGACAGGTGAGAAAGTAACTCAGCCTCGATTA, for which the PBM binding z-score was determined as 0.0167. As for TCGAGTAGGTTACCAATGGCGCATTCAGCTTTCT, the figure is 0.111.

On to CAAACTAGGTCACGAAAGGTAAAAGTCGAATGAC, for which the PBM binding z-score stood at 3.25. The sequence CCTACTGGGCTACGAAAGGTCATTGATTCAGTGA had a PBM binding z-score of 3.71. The sequence GCATATGGGTAATACAAGGTGAAAGTCCGATTGT yielded a PBM binding z-score of 0.212. In turn, CTACCAAGGTGAACAAGGTCGTTGACTACTATTC registered a PBM binding z-score of 6.23. Take GCTATTAGTTGAAAAGGCAACCGAATGATTCTCG: the PBM binding z-score is -0.31. As to GATACAGGGTCTAGGCCAGAGTACGCGTATTGAT, the PBM binding z-score is -0.508. Regarding CCTACTGGGCCATCAGGTCACTGATATCAACGTT, the PBM binding z-score was 1.34. Take CCTAATAGTTGACCATAAGGGCAACCGAAGCTCG: the PBM binding z-score was 0.926. TCTTGTCGATCAGCAGGTTAAGAAAGCTGGCCAA: the PBM binding z-score came out at 0.358. As for TCTAGCAGGCCAGAGGGTCACTGAAGAGGTACGG, the figure is 1.52; as for ACAGACAGCTGATGAAGGTAACTCAGGCTATCAT, -0.282.

Regarding ATCTCTAGGTAAAGTTCAGTAAAAGATCGATAGA, the PBM binding z-score is 1.65.

For the sequence GCTGCTAGGTCGGGTTGGTCAGCTAACGGGTACG, the PBM binding z-score is -0.0515. The same measure for TCGAGTAGGTTAGTCGAGGCATTCAGCCAACATA: -0.258. The sequence ATCGAAAGGTCTAGGTGAGTATAGAGAAAGGGAA registered a PBM binding z-score of 0.435. As for GCTTACGGCTCAAAGGTTATAGCATGAATAGAAT, the figure is 0.88; as for TAGCCTAGGTCATGGGGGCCAGTATAGTGTCGGC, 5.43; as for GCTGCTAGGTCATCTGATGGTCAGCTAAAGCTCG, 1.98. Sequence CGTCCAAGGTCAATGCTAAGTCAGTGAAAGCATT came in with a PBM binding z-score of 3.83. With ACCCGGAGGACAAAGGTCAGAGCTACGCCAGTGA, the PBM binding z-score was 3.2.

As to ACTATTAGTTGACTTAGGGCGACCGATACGACGC, the PBM binding z-score was determined as 0.175.

On to TCTGCTAGGTCAACGATGGTCACCTAATCTGCTA, for which the PBM binding z-score came to 2.19. The sequence GGAACGAGGGCAGGTTGATAGCAGAGTTTGATGG had a PBM binding z-score of 0.111. GTACCAAGGTGAATAGGTCGATGATGAGTAGGCG: the PBM binding z-score was determined as 0.674. As for CGAACTAGGTCAGAACAGGACGGTGAAGGATGAT, the figure is 0.0677. TAACCTAGGTCAGATCGGGCCAGTATACGCTATA showed a PBM binding z-score of 1.52.

The sequence ACTTACGGGTCAAAGAGGTTATAGCACGCGTATA displayed a PBM binding z-score of 7.09. As for GCTGCTAGGTCAACTGATGGTCAGATAAAGCTCG, the figure is 1.82; as for TGATATAGGTAAATGCTAGGTGAAAGTCCGATCT, 0.142.

As for ACTCGGAGGACAATGGTCAGAGCTACGCCAGTGA, the PBM binding z-score is -0.697.

Consider GATACAGAGTCAAGGCCAGAGTACGCGTATTGAT, for which the PBM binding z-score is -0.36. TCTAGTTGGTCAAAGGACACACACTCGAAATGCG had a PBM binding z-score of 1.05. The sequence CGTCCAGGGTCAAGGTCAGTGAAAGAGACTCGAA showed a PBM binding z-score of 4.79.

AGAACGACGGCAATGAGTTGATAGCACGGGTGGC yielded a PBM binding z-score of -0.0161. The same measure for CCTACTGGGCCACGAAAGGTCAGTGATTCAGTGA: 1.72. Take CGTAAAAGTTCAAGGTAACGTAACAGAAAGCAGC: the PBM binding z-score amounted to 3.38. CATACAAGGTCAGCTAGGCCAGAGTAGGGACGGC yielded a PBM binding z-score of 3.81.
